Results filed as inconclusive are left out. Activity calls are given as the source filed them. Calls come from the whole dose curve; as a rule, active = well fitted curve in the direction sought with a large enough effect; inconclusive = small, poorly fitted or top-dose-only effect, or another doubt; inactive = no such curve, though single readings can be large; an effect the other way counts as inactive or inconclusive.
What was measured:
HaCat = assay: Cytotoxic Profiling of Annotated Libraries Using Quantitative High-Throughput Screening (AID 1296008); conditions: Five cell lines viability, CellTiter-Glo ATP luminescence, 48-72 h; max response: stronger effect = lower value; note: nearly all actives have a fitted effect of over 60% in size
In short: (§1)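 Cytotoxicity was measured as CellTiter-Glo ATP luminescence, read after 10 min at room temperature. Compound treatment of the cells lasted 48 or 72 hr at 37 degrees Celsius in a qHTS format.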

KB-3-1 = assay: as above; conditions: Five cell lines viability, CellTiter-Glo ATP luminescence, 48-72 h; max response: stronger effect = lower value
In short: as §1

NIH3T3 = assay: as above; conditions: Five cell lines viability, CellTiter-Glo ATP luminescence, 48-72 h; max response: stronger effect = lower value
In short: as §1

C33A = assay: Primary qHTS to identify gynecologic anti-cancer compounds using libraries of approved drugs and bioactive compounds (AID 1345084); conditions: Gynecologic cancer cell panel viability, ATPlite luminescence, 48 h; series mostly up to 57.5 µM; note: nearly all actives have a fitted effect of over 55% in size
In short: (§2)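 Cytotoxicity screen measuring ATP content by luciferase luminescence. Each compound is applied at five concentrations for 48 h at 37 C with 5% CO2.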

CAOV3 = assay: as above; conditions: Gynecologic cancer cell panel viability, ATPlite luminescence, 48 h; series mostly up to 57.5 µM
In short: as §2

CASKI = assay: as above; conditions: Gynecologic cancer cell panel viability, ATPlite luminescence, 48 h; series mostly up to 57.5 µM
In short: as §2

Es-2 = assay: as above; conditions: Gynecologic cancer cell panel viability, ATPlite luminescence, 48 h; series mostly up to 57.5 µM
In short: as §2

HeLa = assay: as above; conditions: Gynecologic cancer cell panel viability, ATPlite luminescence, 48 h; series mostly up to 57.5 µM
In short: as §2

Hek293T = assay: as above; conditions: Gynecologic cancer cell panel viability, ATPlite luminescence, 48 h, control line for the selectivity index; series mostly up to 57.5 µM
In short: as §2

JEG-3 = assay: as above; conditions: Gynecologic cancer cell panel viability, ATPlite luminescence, 48 h; series mostly up to 57.5 µM
In short: as §2

OV90 = assay: as above; conditions: Gynecologic cancer cell panel viability, ATPlite luminescence, 48 h; series mostly up to 57.5 µM
In short: as §2
% is set by controls: 0 for no effect and ±100 for the full control effect.

COC(=O)C(C)C1CCC2(C)C(=O)C=CC(C)(O)C2C1O (stereo not drawn)
inactive: max response (HaCat) 4.7% | outcome (KB-3-1) | max response (NIH3T3) 2.97% | Potency (C33A) | Potency (CAOV3) | Potency (CASKI) | Potency (Es-2) | Potency (HeLa) | Potency (Hek293T) | Potency (JEG-3) | Potency (OV90)

CC(C)CC(=O)OC1OC=C(CO[C@@H]2O[C@H](CO)[C@@H](O)[C@H](O)[C@H]2O)C2CC(O)C(O)(CO)C12 (stereo partly drawn)
inactive: max response (HaCat) -4.52% | max response (KB-3-1) 2.5% | max response (NIH3T3) -2.63% | Potency (C33A) | Potency (CAOV3) | Potency (CASKI) | Potency (Es-2) | Potency (HeLa) | Potency (Hek293T) | Potency (JEG-3) | Potency (OV90)

CC1(O)CCCC2(C)C1CCC13CC(CO)C(CCC12)C3 (stereo not drawn)
inactive: max response (HaCat) 2.13% | outcome (KB-3-1) | max response (NIH3T3) -0.27% | Potency (C33A) | Potency (CAOV3) | Potency (CASKI) | Potency (Es-2) | Potency (HeLa) | Potency (Hek293T) | Potency (JEG-3) | Potency (OV90)

O=C(O)c1cccc(S(=O)(=O)N2CCc3ccccc3C2)c1
inactive: max response (HaCat) -24.7% | max response (KB-3-1) 0.457% | max response (NIH3T3) -16.4% | Potency (C33A) | Potency (CAOV3) | Potency (CASKI) | Potency (Es-2) | Potency (HeLa) | Potency (Hek293T) | Potency (JEG-3) | Potency (OV90)

OCCc1ccc(O[C@@H]2O[C@H](CO)[C@@H](O)[C@H](O)[C@H]2O)cc1
inactive: max response (HaCat) -3.11% | max response (KB-3-1) -1.98% | max response (NIH3T3) 2.39% | Potency (C33A) | Potency (CAOV3) | Potency (CASKI) | Potency (Es-2) | Potency (HeLa) | Potency (Hek293T) | Potency (JEG-3) | Potency (OV90)

Cc1cc(C(=O)N2CCCCc3ccccc32)ccc1CNC(=O)N1CCC[C@H]1C(=O)N(C)C
inactive: max response (HaCat) -11% | max response (KB-3-1) 4.93% | max response (NIH3T3) 3.28% | Potency (C33A) | Potency (CAOV3) | Potency (CASKI) | Potency (Es-2) | Potency (HeLa) | Potency (Hek293T) | Potency (JEG-3) | Potency (OV90)

C=C[C@H]1[C@H](O[C@@H]2O[C@H](CO)[C@@H](O)[C@H](O)[C@H]2O)OC=C(C(=O)OC)[C@H]1C/C=C(/C=O)[C@@H]1C(C(=O)OC)=CO[C@@H](O[C@@H]2O[C@H](CO)[C@@H](O)[C@H](O)[C@H]2O)[C@@H]1C=C
inactive: max response (HaCat) -4.96% | max response (KB-3-1) 1.41% | max response (NIH3T3) 4.13% | Potency (C33A) | Potency (CAOV3) | Potency (CASKI) | Potency (Es-2) | Potency (HeLa) | Potency (Hek293T) | Potency (JEG-3) | Potency (OV90)

C[C@@H]1C[C@@H](O)[C@@]23CO[C@@H](O)[C@@H]2CCC[C@@H]3[C@@]12C[C@@H](c1ccoc1)OC2=O
inactive: max response (HaCat) -27.9% | max response (KB-3-1) 7.75% | max response (NIH3T3) 4.21% | Potency (C33A) | Potency (CAOV3) | Potency (CASKI) | Potency (Es-2) | Potency (HeLa) | Potency (Hek293T) | Potency (JEG-3) | Potency (OV90)

CC[C@@H](O)C[C@@H]1C(C)=C[C@@H]2CCCC[C@@H]2[C@@]1(C)C(=O)O
inactive: max response (HaCat) -3.74% | outcome (KB-3-1) | max response (NIH3T3) -7.4% | Potency (C33A) | Potency (CAOV3) | Potency (CASKI) | Potency (Es-2) | Potency (HeLa) | Potency (Hek293T) | Potency (JEG-3) | Potency (OV90)

COCCOc1ccc(N2CCN(CCn3ncc4c3nc(N)n3nc(-c5ccco5)nc43)CC2)cc1
inactive: max response (HaCat) 2.38% | max response (KB-3-1) -29.2% | max response (NIH3T3) 0.99% | Potency (C33A) | Potency (CAOV3) | Potency (CASKI) | Potency (Es-2) | Potency (HeLa) | Potency (Hek293T) | Potency (JEG-3) | Potency (OV90)

NCc1c[nH]c(=S)n1[C@@H]1CCc2c(F)cc(F)cc2C1
inactive: max response (HaCat) 3.97% | max response (KB-3-1) -4.38% | max response (NIH3T3) -1.29% | Potency (C33A) | Potency (CAOV3) | Potency (CASKI) | Potency (Es-2) | Potency (HeLa) | Potency (Hek293T) | Potency (JEG-3) | Potency (OV90)

CC(CCC1(O)OC2CC3C4CCC5CC(O[C@@H]6O[C@H](CO)[C@@H](O)[C@H](O)[C@H]6O[C@@H]6O[C@@H](C)[C@H](O)[C@@H](O)[C@H]6O)C(O)CC5(C)C4CCC3(C)C2C1C)CO[C@@H]1O[C@H](CO)[C@@H](O)[C@H](O)[C@H]1O (stereo partly drawn)
inactive: max response (HaCat) -8.4% | max response (KB-3-1) -6.35% | max response (NIH3T3) -21% | activity change, negative = cytotoxicity (C33A) 3.88% [at 11.6 µM] | activity change, negative = cytotoxicity (CAOV3) -13.8% [at 11.6 µM] | activity change, negative = cytotoxicity (CASKI) -0.222% [at 11.6 µM] | activity change, negative = cytotoxicity (Es-2) -3.1% [at 11.6 µM] | activity change, negative = cytotoxicity (HeLa) 3.09% [at 11.6 µM] | activity change, negative = cytotoxicity (Hek293T) 17.8% [at 11.6 µM] | activity change, negative = cytotoxicity (JEG-3) -0.873% [at 11.6 µM] | activity change, negative = cytotoxicity (OV90) 22.7% [at 11.6 µM]

Cc1cc(Cl)ccc1COc1ccnn1-c1cc(C(=O)O)ccn1
inactive: max response (HaCat) -5.14% | outcome (KB-3-1) | max response (NIH3T3) 0.276% | Potency (C33A) | Potency (CAOV3) | Potency (CASKI) | Potency (Es-2) | Potency (HeLa) | Potency (Hek293T) | Potency (JEG-3) | Potency (OV90)

Source: PubChem BioAssay (NCATS)
